The supplement of paper PMC11732987, “Enantioselective OTUD7B fragment discovery through chemoproteomics screening and high-throughput optimisation” (Communications Chemistry, 2025)

Legend:
Assay in all cases: log2 ratio of Biotin-Ahx-Ub-VS probe labelling (fragment/DMSO); higher = less target engagement (more negative = stronger competition), active = hit call of the paper (q ≤ 0.05, log2 ratio ≤ -1)
Settings in all cases: compound concentration: 200 uM; treatment time: 3 h
USP9X = USP9X (UniProt Q93008)
Sequence of USP9X (Q93008 whole entry, the tested form may be a part): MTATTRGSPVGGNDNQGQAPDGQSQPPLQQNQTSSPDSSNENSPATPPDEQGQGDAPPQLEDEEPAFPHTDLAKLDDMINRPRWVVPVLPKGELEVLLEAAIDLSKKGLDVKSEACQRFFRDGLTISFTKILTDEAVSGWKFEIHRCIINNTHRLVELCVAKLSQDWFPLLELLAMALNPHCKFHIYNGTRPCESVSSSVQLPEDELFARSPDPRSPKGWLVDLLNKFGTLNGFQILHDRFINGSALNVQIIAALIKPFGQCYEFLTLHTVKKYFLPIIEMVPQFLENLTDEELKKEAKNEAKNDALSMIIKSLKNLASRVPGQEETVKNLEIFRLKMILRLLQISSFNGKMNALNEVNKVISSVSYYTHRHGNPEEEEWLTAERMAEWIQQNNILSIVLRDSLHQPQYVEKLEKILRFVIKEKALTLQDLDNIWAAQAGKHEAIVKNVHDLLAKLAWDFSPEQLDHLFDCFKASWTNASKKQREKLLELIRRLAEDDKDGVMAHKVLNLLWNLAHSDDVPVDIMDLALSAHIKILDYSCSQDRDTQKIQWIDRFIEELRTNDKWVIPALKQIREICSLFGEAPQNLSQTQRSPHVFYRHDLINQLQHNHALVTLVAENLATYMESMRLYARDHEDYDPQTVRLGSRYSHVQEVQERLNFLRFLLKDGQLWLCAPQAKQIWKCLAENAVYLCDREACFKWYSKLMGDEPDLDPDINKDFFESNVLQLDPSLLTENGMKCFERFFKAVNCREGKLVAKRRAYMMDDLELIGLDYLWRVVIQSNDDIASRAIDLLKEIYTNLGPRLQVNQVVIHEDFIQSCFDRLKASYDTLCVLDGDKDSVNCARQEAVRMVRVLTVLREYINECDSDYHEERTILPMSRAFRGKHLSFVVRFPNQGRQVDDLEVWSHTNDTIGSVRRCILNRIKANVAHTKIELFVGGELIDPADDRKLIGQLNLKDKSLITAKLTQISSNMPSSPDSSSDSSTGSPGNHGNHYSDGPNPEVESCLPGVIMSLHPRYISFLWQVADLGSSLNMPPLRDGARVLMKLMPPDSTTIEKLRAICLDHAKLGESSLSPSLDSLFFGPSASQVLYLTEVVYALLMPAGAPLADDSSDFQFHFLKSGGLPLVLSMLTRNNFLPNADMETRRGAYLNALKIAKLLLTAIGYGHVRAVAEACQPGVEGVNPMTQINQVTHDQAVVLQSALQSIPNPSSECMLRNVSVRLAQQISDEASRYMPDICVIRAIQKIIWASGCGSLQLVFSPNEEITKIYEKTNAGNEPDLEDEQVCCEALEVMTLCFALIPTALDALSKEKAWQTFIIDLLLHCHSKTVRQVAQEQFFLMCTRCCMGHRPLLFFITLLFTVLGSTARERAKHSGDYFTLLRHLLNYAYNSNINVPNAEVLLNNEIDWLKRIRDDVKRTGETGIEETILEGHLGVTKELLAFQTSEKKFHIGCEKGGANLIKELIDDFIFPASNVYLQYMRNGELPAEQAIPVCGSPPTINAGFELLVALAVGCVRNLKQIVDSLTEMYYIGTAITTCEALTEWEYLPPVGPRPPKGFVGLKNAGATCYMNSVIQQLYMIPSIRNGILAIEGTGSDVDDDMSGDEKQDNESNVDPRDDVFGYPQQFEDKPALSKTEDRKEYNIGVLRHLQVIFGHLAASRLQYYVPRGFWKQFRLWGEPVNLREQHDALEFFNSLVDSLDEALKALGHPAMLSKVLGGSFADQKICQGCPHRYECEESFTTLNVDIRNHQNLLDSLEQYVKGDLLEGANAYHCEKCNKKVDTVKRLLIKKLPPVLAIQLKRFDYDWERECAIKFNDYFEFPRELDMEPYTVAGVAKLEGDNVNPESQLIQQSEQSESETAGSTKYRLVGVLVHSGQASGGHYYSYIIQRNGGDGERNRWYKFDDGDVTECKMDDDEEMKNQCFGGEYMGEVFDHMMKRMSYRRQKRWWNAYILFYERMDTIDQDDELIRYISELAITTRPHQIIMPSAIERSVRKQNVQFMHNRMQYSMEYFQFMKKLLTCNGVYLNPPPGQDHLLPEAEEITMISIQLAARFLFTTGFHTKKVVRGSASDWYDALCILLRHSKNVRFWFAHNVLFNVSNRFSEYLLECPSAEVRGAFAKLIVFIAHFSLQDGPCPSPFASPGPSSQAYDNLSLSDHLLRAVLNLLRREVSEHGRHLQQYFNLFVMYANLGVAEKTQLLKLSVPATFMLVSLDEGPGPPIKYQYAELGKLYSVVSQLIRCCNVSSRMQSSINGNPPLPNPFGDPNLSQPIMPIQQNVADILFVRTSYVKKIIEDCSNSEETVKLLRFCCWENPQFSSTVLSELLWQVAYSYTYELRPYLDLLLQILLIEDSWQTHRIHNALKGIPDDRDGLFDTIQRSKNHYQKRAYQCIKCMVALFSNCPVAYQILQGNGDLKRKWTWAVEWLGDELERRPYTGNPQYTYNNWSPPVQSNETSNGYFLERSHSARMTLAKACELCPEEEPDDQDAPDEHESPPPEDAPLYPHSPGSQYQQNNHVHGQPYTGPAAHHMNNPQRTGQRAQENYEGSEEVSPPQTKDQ
Summary of the method: (§1)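 Using Biotin-Ahx-Ub-VS at 0.5 µM final for 1 h, DUBs were labelled in HEK293T lysate (495 µg per sample) that had first been treated in triplicate with fragment at 200 µM or vehicle for 3 h. NeutrAvidin enrichment, LysC and trypsin digestion and diaPASEF LC-MS/MS followed. Spectronaut label-free quantities were global-median-normalised. Values are average log2 fragment/vehicle ratios by unpaired t-test, using proteins with ≥2 unique peptides.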

UniProt O00487 = target: UniProt O00487
Summary of the method: as §1

UniProt O00507 = target: UniProt O00507
Sequence of UniProt O00507 (O00507 whole entry): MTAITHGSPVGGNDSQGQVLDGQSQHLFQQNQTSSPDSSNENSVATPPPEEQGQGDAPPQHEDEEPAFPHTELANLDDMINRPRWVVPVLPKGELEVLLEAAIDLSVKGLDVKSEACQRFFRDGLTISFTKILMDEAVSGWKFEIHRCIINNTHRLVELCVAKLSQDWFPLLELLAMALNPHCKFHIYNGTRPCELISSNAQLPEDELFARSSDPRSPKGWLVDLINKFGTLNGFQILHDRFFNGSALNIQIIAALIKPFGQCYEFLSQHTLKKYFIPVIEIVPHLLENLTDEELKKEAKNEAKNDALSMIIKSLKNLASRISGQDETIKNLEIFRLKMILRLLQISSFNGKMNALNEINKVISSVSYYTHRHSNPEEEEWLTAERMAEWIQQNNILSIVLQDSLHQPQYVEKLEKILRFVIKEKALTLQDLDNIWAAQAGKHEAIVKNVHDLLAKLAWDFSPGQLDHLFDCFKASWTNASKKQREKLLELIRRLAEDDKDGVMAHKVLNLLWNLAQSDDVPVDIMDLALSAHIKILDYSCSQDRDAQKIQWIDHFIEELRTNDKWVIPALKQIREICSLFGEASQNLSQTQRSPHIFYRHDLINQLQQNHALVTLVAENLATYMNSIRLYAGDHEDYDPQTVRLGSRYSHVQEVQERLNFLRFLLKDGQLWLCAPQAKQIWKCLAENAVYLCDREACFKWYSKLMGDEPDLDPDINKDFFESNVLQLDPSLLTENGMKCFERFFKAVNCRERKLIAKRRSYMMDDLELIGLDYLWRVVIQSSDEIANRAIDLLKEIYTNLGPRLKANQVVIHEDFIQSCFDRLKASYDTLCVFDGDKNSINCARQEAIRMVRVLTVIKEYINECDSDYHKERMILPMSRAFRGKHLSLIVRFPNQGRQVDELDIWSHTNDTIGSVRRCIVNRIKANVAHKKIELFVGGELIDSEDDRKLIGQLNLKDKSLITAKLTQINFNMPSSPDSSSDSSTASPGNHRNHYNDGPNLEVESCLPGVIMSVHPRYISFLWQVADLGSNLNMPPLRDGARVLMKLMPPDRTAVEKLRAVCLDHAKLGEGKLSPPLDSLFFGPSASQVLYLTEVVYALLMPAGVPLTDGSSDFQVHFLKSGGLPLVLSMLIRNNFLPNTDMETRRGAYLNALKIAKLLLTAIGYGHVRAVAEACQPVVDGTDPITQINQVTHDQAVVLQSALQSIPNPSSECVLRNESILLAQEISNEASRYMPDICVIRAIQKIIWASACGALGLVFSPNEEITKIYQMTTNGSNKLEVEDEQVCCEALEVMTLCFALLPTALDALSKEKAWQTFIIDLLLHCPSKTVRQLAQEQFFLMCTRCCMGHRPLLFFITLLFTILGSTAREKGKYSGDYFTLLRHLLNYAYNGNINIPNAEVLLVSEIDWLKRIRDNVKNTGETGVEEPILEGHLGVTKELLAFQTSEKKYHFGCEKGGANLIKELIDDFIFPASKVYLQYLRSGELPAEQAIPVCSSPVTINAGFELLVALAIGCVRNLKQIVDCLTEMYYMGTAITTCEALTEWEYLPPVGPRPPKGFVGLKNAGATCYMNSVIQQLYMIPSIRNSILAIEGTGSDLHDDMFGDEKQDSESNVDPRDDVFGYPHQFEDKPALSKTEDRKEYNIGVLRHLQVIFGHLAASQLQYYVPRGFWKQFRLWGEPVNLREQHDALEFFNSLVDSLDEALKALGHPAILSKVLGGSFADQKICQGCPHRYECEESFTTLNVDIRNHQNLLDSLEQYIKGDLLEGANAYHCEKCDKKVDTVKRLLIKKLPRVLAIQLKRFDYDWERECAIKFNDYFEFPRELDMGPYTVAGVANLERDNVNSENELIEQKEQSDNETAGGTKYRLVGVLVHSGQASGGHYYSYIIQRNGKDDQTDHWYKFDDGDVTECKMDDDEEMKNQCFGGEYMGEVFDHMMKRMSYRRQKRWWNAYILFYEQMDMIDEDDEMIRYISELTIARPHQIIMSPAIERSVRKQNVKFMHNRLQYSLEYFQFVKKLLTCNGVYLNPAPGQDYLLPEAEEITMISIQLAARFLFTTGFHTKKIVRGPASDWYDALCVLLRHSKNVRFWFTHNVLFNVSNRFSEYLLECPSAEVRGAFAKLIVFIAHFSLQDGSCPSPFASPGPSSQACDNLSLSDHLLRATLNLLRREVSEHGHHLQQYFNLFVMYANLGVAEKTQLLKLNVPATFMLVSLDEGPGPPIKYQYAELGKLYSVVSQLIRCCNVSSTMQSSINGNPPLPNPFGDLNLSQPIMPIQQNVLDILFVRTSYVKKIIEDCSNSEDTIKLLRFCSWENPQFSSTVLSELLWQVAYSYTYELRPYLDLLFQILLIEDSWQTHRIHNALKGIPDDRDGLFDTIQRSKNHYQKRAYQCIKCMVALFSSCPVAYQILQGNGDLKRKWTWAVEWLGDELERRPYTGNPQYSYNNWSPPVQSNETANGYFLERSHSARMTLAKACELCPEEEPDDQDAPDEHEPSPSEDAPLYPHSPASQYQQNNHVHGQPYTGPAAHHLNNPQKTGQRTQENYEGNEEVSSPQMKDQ
Summary of the method: as §1

UniProt P51784 = target: UniProt P51784
Summary of the method: as §1

UniProt Q5T2D3 = target: T1, UniProt Q5T2D3
T1 sequence (whole entry): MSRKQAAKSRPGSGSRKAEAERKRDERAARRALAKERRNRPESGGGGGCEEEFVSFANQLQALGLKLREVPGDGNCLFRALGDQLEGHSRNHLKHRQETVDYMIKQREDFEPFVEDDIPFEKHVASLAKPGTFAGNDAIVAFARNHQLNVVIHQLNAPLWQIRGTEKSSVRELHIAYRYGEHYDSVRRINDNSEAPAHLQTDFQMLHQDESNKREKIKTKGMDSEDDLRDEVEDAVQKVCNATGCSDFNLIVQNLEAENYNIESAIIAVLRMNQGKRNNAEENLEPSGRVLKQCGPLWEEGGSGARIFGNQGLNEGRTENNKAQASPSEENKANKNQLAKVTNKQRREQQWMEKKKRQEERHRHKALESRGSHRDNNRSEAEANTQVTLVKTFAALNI
Summary of the method: as §1

UniProt Q8TE49 = target: T2, UniProt Q8TE49
T2 sequence (whole entry): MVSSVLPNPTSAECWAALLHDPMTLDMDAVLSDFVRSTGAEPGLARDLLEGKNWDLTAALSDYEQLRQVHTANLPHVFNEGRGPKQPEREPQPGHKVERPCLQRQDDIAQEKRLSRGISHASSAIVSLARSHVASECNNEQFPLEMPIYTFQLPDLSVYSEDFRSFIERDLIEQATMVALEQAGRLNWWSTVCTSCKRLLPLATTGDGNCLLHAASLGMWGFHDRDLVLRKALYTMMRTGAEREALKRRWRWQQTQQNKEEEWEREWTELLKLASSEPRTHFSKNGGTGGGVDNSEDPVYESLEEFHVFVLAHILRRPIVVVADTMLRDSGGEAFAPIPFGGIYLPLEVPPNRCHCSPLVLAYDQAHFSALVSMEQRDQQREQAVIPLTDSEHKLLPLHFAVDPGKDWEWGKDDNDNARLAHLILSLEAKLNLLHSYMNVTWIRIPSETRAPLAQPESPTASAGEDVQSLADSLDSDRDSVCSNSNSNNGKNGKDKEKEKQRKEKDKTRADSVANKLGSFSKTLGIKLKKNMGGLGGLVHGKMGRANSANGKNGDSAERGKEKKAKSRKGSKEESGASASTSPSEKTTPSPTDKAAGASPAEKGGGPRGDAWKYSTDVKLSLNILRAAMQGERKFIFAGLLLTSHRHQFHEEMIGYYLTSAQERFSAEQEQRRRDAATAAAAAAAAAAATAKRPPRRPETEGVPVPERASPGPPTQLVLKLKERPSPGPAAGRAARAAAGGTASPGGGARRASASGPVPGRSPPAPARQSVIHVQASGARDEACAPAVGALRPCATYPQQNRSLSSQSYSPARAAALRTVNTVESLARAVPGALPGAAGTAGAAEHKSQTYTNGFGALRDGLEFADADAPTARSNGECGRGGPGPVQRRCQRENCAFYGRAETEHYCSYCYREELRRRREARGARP
Summary of the method: as §1

UniProt Q9P2H5 = target: T3, UniProt Q9P2H5
T3 sequence (whole entry): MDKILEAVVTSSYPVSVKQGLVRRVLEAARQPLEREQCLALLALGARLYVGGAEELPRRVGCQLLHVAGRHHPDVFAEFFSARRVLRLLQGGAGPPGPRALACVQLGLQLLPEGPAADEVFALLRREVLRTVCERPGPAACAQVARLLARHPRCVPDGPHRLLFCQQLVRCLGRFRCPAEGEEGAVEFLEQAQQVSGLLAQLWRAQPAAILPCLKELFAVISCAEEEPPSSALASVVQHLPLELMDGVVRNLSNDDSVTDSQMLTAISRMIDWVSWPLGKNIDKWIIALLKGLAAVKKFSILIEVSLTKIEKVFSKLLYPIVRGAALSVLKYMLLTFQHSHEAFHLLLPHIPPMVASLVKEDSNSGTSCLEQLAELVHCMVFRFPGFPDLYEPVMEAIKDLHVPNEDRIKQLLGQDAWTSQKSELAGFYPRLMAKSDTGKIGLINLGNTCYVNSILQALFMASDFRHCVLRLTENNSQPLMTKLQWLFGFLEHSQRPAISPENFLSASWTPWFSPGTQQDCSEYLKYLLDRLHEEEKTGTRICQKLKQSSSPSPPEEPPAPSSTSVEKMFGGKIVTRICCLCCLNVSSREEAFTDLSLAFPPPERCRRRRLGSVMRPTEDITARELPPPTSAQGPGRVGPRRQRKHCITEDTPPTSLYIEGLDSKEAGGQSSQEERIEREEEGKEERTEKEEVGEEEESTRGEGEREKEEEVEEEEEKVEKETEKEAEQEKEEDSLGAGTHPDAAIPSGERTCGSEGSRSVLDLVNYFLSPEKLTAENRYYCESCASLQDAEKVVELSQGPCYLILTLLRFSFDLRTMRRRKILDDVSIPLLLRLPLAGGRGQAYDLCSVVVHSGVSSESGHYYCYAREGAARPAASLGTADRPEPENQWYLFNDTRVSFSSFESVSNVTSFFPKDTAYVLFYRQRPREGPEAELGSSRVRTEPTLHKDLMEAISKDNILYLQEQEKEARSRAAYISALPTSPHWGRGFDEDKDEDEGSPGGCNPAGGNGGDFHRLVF
Summary of the method: as §1

UniProt Q9UGI0 = target: T4, UniProt Q9UGI0
T4 sequence (whole entry): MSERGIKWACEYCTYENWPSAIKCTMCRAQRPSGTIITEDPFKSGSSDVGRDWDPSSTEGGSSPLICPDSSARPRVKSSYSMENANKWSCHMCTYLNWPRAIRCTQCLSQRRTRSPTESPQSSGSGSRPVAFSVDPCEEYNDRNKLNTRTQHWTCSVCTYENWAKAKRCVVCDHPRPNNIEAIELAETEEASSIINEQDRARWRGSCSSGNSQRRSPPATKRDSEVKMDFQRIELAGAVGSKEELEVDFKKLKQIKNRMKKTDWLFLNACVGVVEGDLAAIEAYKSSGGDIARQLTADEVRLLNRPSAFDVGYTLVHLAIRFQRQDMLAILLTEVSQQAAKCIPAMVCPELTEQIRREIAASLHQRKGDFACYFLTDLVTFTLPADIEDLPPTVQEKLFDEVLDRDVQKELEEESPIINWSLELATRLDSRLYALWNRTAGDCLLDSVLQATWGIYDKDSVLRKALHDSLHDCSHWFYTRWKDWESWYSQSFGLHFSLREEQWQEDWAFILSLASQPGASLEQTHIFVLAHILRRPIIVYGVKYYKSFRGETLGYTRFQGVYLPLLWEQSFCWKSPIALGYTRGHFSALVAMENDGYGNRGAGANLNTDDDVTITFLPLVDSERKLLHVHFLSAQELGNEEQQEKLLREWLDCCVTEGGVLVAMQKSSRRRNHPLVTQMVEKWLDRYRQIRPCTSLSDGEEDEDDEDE
Summary of the method: as §1

YOD1 = target: T5, YOD1 (UniProt Q5VVQ6)
T5 sequence (whole entry): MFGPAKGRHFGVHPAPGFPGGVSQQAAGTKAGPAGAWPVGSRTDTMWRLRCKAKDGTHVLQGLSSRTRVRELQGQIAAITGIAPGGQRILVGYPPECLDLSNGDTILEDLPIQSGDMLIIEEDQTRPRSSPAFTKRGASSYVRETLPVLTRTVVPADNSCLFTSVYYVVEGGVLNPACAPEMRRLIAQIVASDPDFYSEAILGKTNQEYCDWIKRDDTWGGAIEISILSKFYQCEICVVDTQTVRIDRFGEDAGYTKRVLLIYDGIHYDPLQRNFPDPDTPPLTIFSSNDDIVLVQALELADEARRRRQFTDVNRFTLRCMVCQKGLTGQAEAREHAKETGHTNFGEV
Summary of the method: as §1

Measured: log2 ratio of Biotin-Ahx-Ub-VS probe labelling

Cc1nc(CN2CCCN(C(=O)CCl)CC2)no1.Cl
inactive: USP9X 0.101 | UniProt O00487 0.118 | UniProt O00507 0.543 | UniProt P51784 0.151 | UniProt Q5T2D3 -0.111 | UniProt Q8TE49 0.0982 | UniProt Q9P2H5 -0.193 | UniProt Q9UGI0 0.143 | YOD1 0.273
